Data reported in the supplement of paper PMC11006884.
About 6,500 targets were measured; listed, in parts, are those with a hit and a random draw of the rest. About 2% of all pairs of compound and target were hits.

Compound: COC(=O)C#Cc1ccccc1 [methyl 3-phenylpropiolate]
Test: log2 ratio of iodoacetamide-alkyne labeling of the cysteine site, DMSO over compound (competition); higher = stronger covalent engagement of the cysteine by the compound, active = 1 or more
Settings: 500 µM; treatment time 1 h; system: HEK293T cell lysate
Outline: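 For each cysteine, the log2 competition ratio is mean control-channel reporter intensity over mean compound-channel reporter intensity. HEK293T lysate (2 mg/mL) was exposed to vehicle or electrophile (500 µM, 1 h, ambient temperature), labelled with iodoacetamide alkyne (1 h), clicked to sCIP-TMT reagents, digested overnight with trypsin at 37 °C, streptavidin-enriched and analysed by Orbitrap Eclipse LC-MS/MS with FAIMS and FragPipe. Cysteines quantified in only one of three replicates, each with duplicate channels, were excluded.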

UniProt P11310, sequence (P11310 whole entry, looked up): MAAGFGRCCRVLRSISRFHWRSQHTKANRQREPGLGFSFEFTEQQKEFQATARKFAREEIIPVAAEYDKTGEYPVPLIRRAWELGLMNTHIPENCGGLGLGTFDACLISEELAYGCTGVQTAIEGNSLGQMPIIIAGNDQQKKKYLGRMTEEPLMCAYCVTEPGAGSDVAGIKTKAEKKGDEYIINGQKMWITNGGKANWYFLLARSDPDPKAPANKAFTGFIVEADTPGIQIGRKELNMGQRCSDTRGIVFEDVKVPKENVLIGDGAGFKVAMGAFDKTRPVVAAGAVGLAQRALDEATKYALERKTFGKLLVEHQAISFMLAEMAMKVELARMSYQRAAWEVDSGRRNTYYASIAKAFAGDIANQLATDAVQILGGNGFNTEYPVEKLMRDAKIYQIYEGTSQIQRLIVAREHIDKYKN
UniProt P17987, sequence (P17987 whole entry, looked up): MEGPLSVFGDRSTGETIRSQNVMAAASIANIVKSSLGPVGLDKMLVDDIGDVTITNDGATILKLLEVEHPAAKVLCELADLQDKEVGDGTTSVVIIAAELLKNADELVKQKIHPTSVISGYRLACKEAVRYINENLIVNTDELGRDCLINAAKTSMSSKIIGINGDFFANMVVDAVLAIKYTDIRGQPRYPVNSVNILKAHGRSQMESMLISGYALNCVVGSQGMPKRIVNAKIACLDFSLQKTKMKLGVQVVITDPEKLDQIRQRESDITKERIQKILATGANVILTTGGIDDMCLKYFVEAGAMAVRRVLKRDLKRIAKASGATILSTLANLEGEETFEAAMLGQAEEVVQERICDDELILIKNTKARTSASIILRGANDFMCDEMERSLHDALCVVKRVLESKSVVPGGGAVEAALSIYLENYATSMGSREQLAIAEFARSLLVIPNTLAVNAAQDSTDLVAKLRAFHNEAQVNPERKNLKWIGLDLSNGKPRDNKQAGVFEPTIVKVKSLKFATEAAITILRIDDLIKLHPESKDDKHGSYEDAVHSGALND
UniProt O95639, sequence (O95639 whole entry, looked up): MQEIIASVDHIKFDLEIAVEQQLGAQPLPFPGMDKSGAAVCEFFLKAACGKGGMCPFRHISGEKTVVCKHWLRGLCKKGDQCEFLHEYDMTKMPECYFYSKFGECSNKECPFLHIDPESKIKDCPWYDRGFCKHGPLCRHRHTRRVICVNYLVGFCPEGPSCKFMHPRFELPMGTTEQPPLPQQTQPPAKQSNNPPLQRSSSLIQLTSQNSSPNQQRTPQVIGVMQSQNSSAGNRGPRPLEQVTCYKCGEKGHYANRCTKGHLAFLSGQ
UniProt P11586, sequence (P11586 whole entry, looked up): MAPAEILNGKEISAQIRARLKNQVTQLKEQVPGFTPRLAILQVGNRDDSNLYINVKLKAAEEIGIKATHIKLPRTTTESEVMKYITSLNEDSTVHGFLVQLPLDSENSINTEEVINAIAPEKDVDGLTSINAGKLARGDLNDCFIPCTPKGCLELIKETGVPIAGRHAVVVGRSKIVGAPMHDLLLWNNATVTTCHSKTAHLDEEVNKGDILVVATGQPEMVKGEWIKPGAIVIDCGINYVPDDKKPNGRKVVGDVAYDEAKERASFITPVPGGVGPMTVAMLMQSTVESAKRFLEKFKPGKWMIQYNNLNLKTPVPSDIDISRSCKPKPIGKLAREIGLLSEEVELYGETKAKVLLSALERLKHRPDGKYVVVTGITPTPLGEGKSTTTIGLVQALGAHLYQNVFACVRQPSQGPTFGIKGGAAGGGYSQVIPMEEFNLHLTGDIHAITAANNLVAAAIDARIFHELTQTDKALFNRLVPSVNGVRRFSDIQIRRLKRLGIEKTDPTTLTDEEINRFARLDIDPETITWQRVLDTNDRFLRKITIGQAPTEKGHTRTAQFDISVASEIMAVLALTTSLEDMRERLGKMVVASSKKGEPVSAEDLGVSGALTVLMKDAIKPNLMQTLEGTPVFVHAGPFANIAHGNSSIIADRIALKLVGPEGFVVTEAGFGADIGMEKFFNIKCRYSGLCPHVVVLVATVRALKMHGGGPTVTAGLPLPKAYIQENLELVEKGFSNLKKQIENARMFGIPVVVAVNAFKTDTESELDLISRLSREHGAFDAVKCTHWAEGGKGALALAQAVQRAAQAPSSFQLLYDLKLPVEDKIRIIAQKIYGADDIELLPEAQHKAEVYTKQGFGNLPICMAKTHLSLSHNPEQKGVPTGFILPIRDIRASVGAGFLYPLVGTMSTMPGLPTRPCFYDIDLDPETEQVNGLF
UniProt P23921, sequence (P23921 whole entry, looked up): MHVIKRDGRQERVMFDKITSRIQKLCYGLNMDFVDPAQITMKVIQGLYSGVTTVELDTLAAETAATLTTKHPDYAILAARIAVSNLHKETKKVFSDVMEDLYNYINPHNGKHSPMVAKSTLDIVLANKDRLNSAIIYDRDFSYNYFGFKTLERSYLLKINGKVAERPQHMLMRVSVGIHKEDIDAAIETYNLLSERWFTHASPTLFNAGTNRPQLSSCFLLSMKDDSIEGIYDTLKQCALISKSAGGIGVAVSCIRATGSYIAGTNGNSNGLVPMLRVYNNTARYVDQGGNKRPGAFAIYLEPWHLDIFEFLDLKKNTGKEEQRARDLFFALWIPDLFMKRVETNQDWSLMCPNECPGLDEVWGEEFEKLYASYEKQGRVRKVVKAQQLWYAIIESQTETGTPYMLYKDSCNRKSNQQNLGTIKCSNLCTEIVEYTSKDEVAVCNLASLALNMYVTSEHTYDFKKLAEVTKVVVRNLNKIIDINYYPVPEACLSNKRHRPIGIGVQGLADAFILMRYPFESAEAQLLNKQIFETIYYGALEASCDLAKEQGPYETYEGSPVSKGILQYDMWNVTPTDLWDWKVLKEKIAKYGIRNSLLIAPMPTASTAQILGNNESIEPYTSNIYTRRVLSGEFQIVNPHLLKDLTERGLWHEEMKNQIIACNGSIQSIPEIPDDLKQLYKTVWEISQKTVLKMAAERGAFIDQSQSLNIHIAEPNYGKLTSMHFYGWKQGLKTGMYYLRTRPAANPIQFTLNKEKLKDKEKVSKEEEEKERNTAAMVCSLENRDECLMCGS
UniProt P00966, sequence (P00966 whole entry): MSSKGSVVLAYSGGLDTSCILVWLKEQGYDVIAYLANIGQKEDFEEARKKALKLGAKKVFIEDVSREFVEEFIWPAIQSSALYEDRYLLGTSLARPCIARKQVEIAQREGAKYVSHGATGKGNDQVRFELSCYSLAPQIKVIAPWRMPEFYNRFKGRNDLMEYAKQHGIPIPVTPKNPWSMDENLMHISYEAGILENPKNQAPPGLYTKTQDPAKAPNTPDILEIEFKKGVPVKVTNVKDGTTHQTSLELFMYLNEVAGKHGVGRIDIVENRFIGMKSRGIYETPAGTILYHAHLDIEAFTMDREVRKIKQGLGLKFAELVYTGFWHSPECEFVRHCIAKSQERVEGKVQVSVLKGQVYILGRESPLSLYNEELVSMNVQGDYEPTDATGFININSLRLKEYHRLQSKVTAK
UniProt P42765, sequence (P42765 whole entry, looked up): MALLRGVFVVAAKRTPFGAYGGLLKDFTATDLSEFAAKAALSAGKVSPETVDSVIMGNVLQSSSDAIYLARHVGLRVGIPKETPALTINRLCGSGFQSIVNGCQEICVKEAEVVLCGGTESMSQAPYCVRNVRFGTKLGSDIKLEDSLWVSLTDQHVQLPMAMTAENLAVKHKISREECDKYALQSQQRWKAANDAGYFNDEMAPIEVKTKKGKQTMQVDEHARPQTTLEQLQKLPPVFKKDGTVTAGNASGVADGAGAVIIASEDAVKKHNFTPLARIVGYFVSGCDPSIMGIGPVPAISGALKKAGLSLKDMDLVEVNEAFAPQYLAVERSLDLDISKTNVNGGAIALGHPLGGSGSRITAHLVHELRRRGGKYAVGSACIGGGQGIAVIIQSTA
UniProt P42166, sequence (P42166 whole entry, looked up): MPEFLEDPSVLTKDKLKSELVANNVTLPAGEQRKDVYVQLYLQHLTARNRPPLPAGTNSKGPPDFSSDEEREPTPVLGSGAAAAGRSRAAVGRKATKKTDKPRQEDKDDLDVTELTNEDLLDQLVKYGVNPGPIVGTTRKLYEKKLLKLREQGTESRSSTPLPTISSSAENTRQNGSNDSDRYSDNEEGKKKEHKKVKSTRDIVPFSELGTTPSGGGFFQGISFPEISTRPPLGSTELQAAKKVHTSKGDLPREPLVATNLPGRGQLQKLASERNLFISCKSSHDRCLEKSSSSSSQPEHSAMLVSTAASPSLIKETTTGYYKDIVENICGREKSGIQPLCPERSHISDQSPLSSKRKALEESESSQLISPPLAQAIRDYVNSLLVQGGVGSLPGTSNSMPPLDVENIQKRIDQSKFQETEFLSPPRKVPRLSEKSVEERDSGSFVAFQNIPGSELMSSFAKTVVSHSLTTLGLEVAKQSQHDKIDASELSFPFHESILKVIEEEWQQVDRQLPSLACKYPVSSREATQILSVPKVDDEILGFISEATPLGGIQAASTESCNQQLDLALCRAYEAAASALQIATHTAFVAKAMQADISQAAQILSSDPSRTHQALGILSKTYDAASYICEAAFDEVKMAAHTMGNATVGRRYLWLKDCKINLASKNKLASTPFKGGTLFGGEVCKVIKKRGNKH
UniProt P51970, sequence (P51970 whole entry): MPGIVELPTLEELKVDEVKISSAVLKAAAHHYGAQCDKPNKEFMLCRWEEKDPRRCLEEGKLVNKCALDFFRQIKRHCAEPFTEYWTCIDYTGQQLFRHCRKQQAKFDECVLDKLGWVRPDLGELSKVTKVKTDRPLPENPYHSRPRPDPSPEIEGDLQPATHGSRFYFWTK
UniProt P21964, sequence (P21964 whole entry, looked up): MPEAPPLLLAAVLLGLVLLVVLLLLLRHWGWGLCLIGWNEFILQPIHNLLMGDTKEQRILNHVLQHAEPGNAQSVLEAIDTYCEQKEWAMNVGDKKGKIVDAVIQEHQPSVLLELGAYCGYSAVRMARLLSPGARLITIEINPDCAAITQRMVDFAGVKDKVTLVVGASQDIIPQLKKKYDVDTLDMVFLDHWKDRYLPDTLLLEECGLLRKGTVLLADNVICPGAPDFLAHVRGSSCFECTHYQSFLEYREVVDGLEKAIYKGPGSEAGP

| Target | log2 ratio of iodoacetamide-alkyne labeling |
| --- | --- |
| UROD C308 (UniProt P06132) | 0.28 (inactive) |
| MTHFD1 C143 (UniProt P11586) | -0.0254 (inactive) |
| PCNA C62 (UniProt P12004) | 0.0598 (inactive) |
| FASN C1118 (UniProt P49327) | 0.203 (inactive) |
| ASS1 C132 (UniProt P00966) | 0.124 (inactive) |
| GMPS C631 (UniProt P49915) | 0.369 (inactive) |
| UniProt O95071_C739 | 0.0375 (inactive) |
| BCR C395 (UniProt P11274) | 1.17 (active) |
| IDH3G C81 (UniProt P51553) | 0.412 (inactive) |
| MAP1B C2088 (UniProt P46821) | 0.329 (inactive) |
| LRPPRC C208 (UniProt P42704) | 0.123 (inactive) |
| MSH6 C1337 (UniProt P52701) | 0.14 (inactive) |
| CTSB C319 (UniProt P07858) | 0.512 (inactive) |
| FDFT1 C6 (UniProt P37268) | 0.233 (inactive) |
| ACADM C156 (UniProt P11310) | 0.666 (inactive) |
| NDUFA8 C110 (UniProt P51970) | 1.12 (active) |
| HPRT1 C206 (UniProt P00492) | 0.0837 (inactive) |
| TCP1 C218 (UniProt P17987) | 0.0267 (inactive) |
| PCYT1A C73 (UniProt P49585) | 0.921 (inactive) |

| Target | log2 ratio of iodoacetamide-alkyne labeling |
| --- | --- |
| TMPO C341 (UniProt P42166) | 1.77 (active) |
| IARS C433 (UniProt P41252) | -0.0103 (inactive) |
| EEF2 C651 (UniProt P13639) | 0.0919 (inactive) |
| UniProt O96017_C539 | 0.494 (inactive) |
| EPRS C92 (UniProt P07814) | 0.571 (inactive) |
| TXN C35 (UniProt P10599) | 1.14 (active) |
| ETFB C71 (UniProt P38117) | 0.579 (inactive) |
| TTK C322 (UniProt P33981) | 1.29 (active) |
| IQGAP1 C781 (UniProt P46940) | 0.821 (inactive) |
| COMT C241 (UniProt P21964) | 0.194 (inactive) |
| RRM1 C26 (UniProt P23921) | 0.0708 (inactive) |
| CPSF4 C110 (UniProt O95639) | -0.138 (inactive) |
| ACAA2 C116 (UniProt P42765) | 1.22 (active) |
| RCC1 C93 (UniProt P18754) | 0.14 (inactive) |
| GDI2 C202 (UniProt P50395) | -0.0158 (inactive) |
| MKI67 C2206 (UniProt P46013) | 0.603 (inactive) |
| FASN C1992 (UniProt P49327) | 0.0894 (inactive) |
| EEF2 C369 (UniProt P13639) | 0.24 (inactive) |
